We go through 1 substance from paper PMC10480535.

The target of this assay is MOB kinase activator 2 (UniProt Q70IA6). Kind of assay: cross-link between two proteins; cross-linking mass spectrometry; proximity labelling.
Sequence of UniProt Q70IA6 (Q70IA6 whole entry): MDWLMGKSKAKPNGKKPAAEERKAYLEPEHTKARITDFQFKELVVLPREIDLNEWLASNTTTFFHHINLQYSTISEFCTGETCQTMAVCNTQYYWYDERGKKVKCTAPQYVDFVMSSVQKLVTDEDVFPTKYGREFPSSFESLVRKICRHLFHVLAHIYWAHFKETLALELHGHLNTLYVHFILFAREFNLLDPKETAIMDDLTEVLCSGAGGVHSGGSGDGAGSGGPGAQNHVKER

In the case of Flotillin-1, O75955, the “listed as a hit” value is reported as “yes”.
